# Out of some 48,000 compounds screened, about 13,000 (27%) showed an effect of 50% or more. The list shows a part of the results.
# System: Wolbachia pipientis
# Experiment: Anti-Wolbachia Cell-Based Screen
# Type: functional
# Design: scale not given: in the data most compounds retested in dose-response had high values
# Conditions: 5 µM
row,SMILES,Percent Effect [%]
1,Cc1nn(C)c(N(C)C)c1CNCc1ccc(OCC(N)=O)cc1.Cl,3.035
2,O=C(O)C(F)(F)F.O=C(O)C(F)(F)F.c1cncc(COCc2nnn3c2CN(Cc2ccsc2)CC3)c1,109.1
3,Cc1nc(C)n(CC2CCCN(c3ncnc4[nH]ccc34)C2)n1 (stereo not given),6.618
4,CCC(C)(C)NC(=O)c1ccc(NC(=O)NCc2cc(C)on2)cc1,-5.404
5,Cc1cnc2c(S(=O)(=O)NCC3CCN(C4CC4)C3)cccc2c1 (stereo not given),-24.19
6,CC(C1CCN(Cc2ccc(N(C)C)nc2)CC1)N1CCOCC1 (stereo not given),11.4
7,COc1cc(NC(=O)c2nc3ccccc3n(C)c2=O)cc(OC)c1,112.5
8,Cc1ccc(F)c(NS(=O)(=O)c2cc3c(c(C(=O)O)c2)OCCO3)c1,118.3
9,Cc1nnc(N2CCC(CNC(=O)OC(C)(C)C)CC2)c(C#N)c1C,-3.272
10,Cc1cc2c(cc1C)C(NCc1nnc3n1CCCCC3)CCCO2 (stereo not given),3.518
11,CCc1nc(C2CCCN(C(=O)c3cccc4cn[nH]c34)C2)no1 (stereo not given),-7.145
12,COC(=O)CNC(=O)CCCn1cnc2ccccc2c1=O,126.5
13,Cc1nn(C)c(C)c1C1CCCN1C(=O)CCNS(C)(=O)=O (stereo not given),101.1
14,Cc1cc(C)n(CC2CCCCN2C(=O)c2sccc2C#N)n1 (stereo not given),-7.705
15,CC(C)CN1C[C@@H]2OCC(=O)N(Cc3nccn3C)[C@@H]2C1,0.1712
16,CCOc1c(Cl)cc(Cl)cc1CNCCCn1ccnc1,7.909
17,Cc1cnn(CC2CN(CCc3ccncc3)CCO2)c1 (stereo not given),-9.167
18,COc1ccccc1CC1CCCN(C(=O)c2cc[nH]n2)C1 (stereo not given),10.34
19,Cc1cc(C)n(C2CN(c3nc(N)nc4c3CCCC4)C2)n1,12.27
20,CCS(=O)(=O)c1ccccc1N1CCC(NC(C)=O)CC1,-10.39
21,O=C(NCc1cccnc1)N1CCSCC1CCO (stereo not given),-15.06
22,O=C(CCc1cccnc1)N(Cc1ccsc1)CC1CCCO1 (stereo not given),-15.29
23,CC(O)CCn1ccc2[nH]c(=O)c(C#N)cc2c1=O (stereo not given),-44.58
24,Cc1cc(C)n(CC2CCCN2C(=O)CCCNc2ncccn2)n1 (stereo not given),-5.56

row,SMILES,Percent Effect [%]
1,CC(C)C(O)C1(CNC(=O)Nc2ccc(CN3CCOC3=O)cc2)CC1 (stereo not given),-15.4
2,Cc1nc(C)n(C2CCCN(C(=O)c3ccc(N(C)C)nn3)C2)n1 (stereo not given),-4.997
3,Cc1cccc(CN2CCc3[nH]nc(C(=O)N(C)C)c3C2)n1.O=C(O)C(F)(F)F,-6.855
4,Cc1ncsc1CCC(=O)N1CCCC[C@H](N(C)C)C1,4.231
5,CC(=O)N1CCC(CCNC(C)c2cc(C)cc(C)c2)CC1 (stereo not given),-3.402
6,O=C(Nc1cc(C(F)(F)F)c[nH]c1=O)C1CCCO1 (stereo not given),93.32
7,CCc1nccn1C1CCCN(C(=O)CCCNc2ncccn2)C1 (stereo not given),1.367
8,N#Cc1ncn(CCC(=O)Nc2ccccc2F)n1,141.3
9,CC(O)CNc1nc(-c2cccnc2)nc2c1CCC2 (stereo not given),-9.754
10,Cc1ccc(CNC(=O)c2c[nH]nc2NC(=O)C2COCCO2)cc1 (stereo not given),-26.91
11,Cc1cc(C(=O)N2CC[C@H](OCC3CC3)[C@@H]2Cc2cccnc2)no1,-4.828
12,CC(C)N(Cc1nccn1C)C(=O)c1cc(Cl)c[nH]c1=O,-15.2
13,N#Cc1cccnc1Nc1ccc(N2CCC(C(N)=O)CC2)cc1,-22.12
14,C[C@@H]1CN(C(=O)CCN2CCCC2)CC[C@@]1(O)C1CCC1,-5.805
15,CCN1CC(C(=O)NC(C)(C)CNC(=O)OC(C)(C)C)CC1=O (stereo not given),-0.2967
16,Cc1ccc(N2CCCC(N3CCC(N(C)C)CC3)C2=O)cc1 (stereo not given),3.726
17,CCCN1CCCC2(CCN(Cc3cncn3C3CCCC3)C2)C1=O (stereo not given),1.607
18,CC(C)Cc1noc(CNc2cccc(-c3nnnn3C)c2)n1,3.895
19,CC(=O)N1CCCC1c1ccc(CN2CCOCC2)cn1 (stereo not given),123.1
20,COc1ccnc(N2CCN(C(=O)c3csc(C4CC4)n3)CC2)n1,22.41
21,C[C@]1(O)CN(Cc2ncc[nH]2)CC[C@@H]1Oc1cccc(F)c1,143.6
22,Cc1cc(F)ccc1OC1(C(=O)O)CCN(Cc2c[nH]cn2)CC1,-1.435
23,O=C(CN1CCOC1=O)N1CC[C@@H](c2ccc3ccccc3c2)[C@H](O)C1,1.475
24,Cc1cc(=O)c(C(=O)N2CCCCC2c2ccc(F)cc2)c[nH]1 (stereo not given),-20.91

row,SMILES,Percent Effect [%]
1,CC(C)NC(=O)[C@@H](NC(=O)N1CCN(c2ccc(Cl)cc2)CC1)C(C)C,-4.425
2,CN(C)Cc1cc(C2CCCCN2S(=O)(=O)c2cccc(Cl)c2)nn1C.Cl (stereo not given),167.4
3,COC(=O)CCNC(=O)c1c[nH]cc1-c1cccc(OC)c1,3.352
4,COc1ccccc1OC1(C(=O)O)CCN(c2ncnc(C)c2C)CC1,-46.26
5,CN(Cc1ccc(Cl)s1)C(=O)NCCC(=O)N1CCCCCC1,-2.265
6,NC(=O)C1(CCCc2ccccn2)CCCN(CCO)C1 (stereo not given),112.7
7,Cc1ccc2c(n1)N(CCN(C)C)CCN(C(=O)c1cccs1)C2.O=C(O)C(F)(F)F.O=C(O)C(F)(F)F,-13.61
8,CN(Cc1nc2ccccc2[nH]1)C(=O)C(C)(C)n1cc(Cl)cn1,2.79
9,COc1ccc(N2CCN(Cc3noc(CC(C)C)n3)C(C)C2=O)cc1 (stereo not given),87.05
10,N#Cc1cnc(NC2CCN(C(=O)C3CCCCC3)CC2)c(Cl)c1,1.1
11,COC(C)(C)C(=O)N[C@H]1CN(c2ncccc2C(N)=O)C[C@@H]1C(C)C,2.672
12,CCS(=O)(=O)N(C)C1CCN(C(=O)c2cc(C)cc(C)c2)CC1,4.174
13,Cn1ccc(C(=O)N2CCC(c3cc(CCO)n(C)n3)C2)n1 (stereo not given),79.61
14,Cc1cnn(C2CCCN(C(=O)CCNS(C)(=O)=O)C2)c1 (stereo not given),109.1
15,COCc1nc2cc(NCc3sc(C)nc3C)ccc2o1,1.098
16,CCCC(=O)N1CCC(c2cc[nH]n2)C1 (stereo not given),112.5
17,Cc1cc(C)c(Cn2cncn2)cc1CN1CC[C@H]2CC[C@@H](C1)N2,27.46
18,O=C1[C@H]2CC[C@H](CN(c3ncnc4ccsc34)C2)N1CC1CC1,70.25
19,CC1CCN(C(=O)CSCc2noc(C(C)C)n2)CC1,-0.6667
20,O=C(O)C(F)(F)F.O=C(c1ccccc1F)N1CCC2(CC1)CC(Oc1ccccn1)CO2 (stereo not given),109.1
21,C1CC(CN2C[C@H]3CC[C@@H]2CN(Cc2noc(C4CCCC4)n2)C3)C1,-8.86
22,Cc1cnn(CC2CCCN2C(=O)c2ccc(OC(C)C)nc2)c1 (stereo not given),-7.33
23,CC(C)(C)CN1CC[C@H](c2nnc(Cc3c[nH]c4ccccc34)o2)C1,1.678
24,Cc1cc(CN(C)CC2(O)CCCN(CCC3CCCCC3)C2=O)no1 (stereo not given),-6.768

row,SMILES,Percent Effect [%]
1,O=C(O)C(F)(F)F.c1ccc(N2CCOC3(CCCN(c4ncccn4)C3)C2)nc1 (stereo not given),84.77
2,Cc1nc(CNC(=O)CC2C(=O)NCCN2Cc2ccccc2C)n[nH]1 (stereo not given),4.07
3,Cc1ccc(-c2nnc(CNC(=O)c3cccnc3)o2)cn1,101.6
4,CNC(=O)[C@H]1C[C@@H]2CN(C(=O)NC(C)C)C[C@H]1O2,-20.87
5,CC(C)(C)n1ncc(NCCc2ccccc2C(F)(F)F)c(Cl)c1=O,139.1
6,CC(=O)N1CCC(NC(=O)c2cc(S(N)(=O)=O)ccc2C)CC1,120.7
7,CNC(=O)c1ccc(CN(C(C)C)C(C)C)o1.Cl,-8.523
8,CCCC1C=CCN1C(=O)c1cc(COc2ccccc2)[nH]n1 (stereo not given),130
9,Cc1ccccc1-c1cncc(C2CCN(Cc3cnn(C)c3)CC2)n1,99.14
10,CN(CC1Cc2ccccc2CN1C)c1nc(N)nc2c1CCNCC2 (stereo not given),-3.797
11,CC(C)COC(C)C(=O)N1CCCCCC1 (stereo not given),-3.624
12,O=C(NC1CCS(=O)(=O)c2ccccc21)c1cccs1 (stereo not given),3.993
13,CC(C)(C)c1cn2nc(N3CCOC(Cn4cncn4)C3)sc2n1 (stereo not given),9.569
14,CC(C)(C)CC(=O)N1CC[C@@H](CC(=O)O)[C@@H](CCN2CCCCC2)C1,-5.604
15,COCCNC(=O)C1CN(Cc2cccc(C)n2)Cc2ccnn2C1.O=C(O)C(F)(F)F.O=C(O)C(F)(F)F (stereo not given),6.488
16,NC(=O)NCC1CCCCN1C(=O)c1ccc(Cl)s1 (stereo not given),6.082
17,Cc1nn(C)cc1-c1nn2c(C(F)(F)F)nnc2s1,115.5
18,CC(C)NC(=O)NC[C@H]1OC[C@@H](NCc2ccc(S(C)(=O)=O)cc2)[C@@H]1O,9.83
19,COCc1nn(CC2CC2)c2c1CN(Cc1ccco1)CC2.O=C(O)C(F)(F)F,-26.88
20,CCc1nc(NC(=O)NCCc2cccc(C)n2)nn1C,-4.482
21,COc1ccc(Br)cc1NCC(=O)NC(C)(C#N)C1CC1 (stereo not given),14.48
22,O=C(Cn1ccnc1)N1CCC(n2cc(-c3cccc(Cl)c3)nn2)CC1,2.937
23,CN(Cc1cccs1)C(=O)CN1CCCCC1Cn1cncn1 (stereo not given),-8.193
